Legend:
Experiment in all cases: DAPPL (digital affinity profiling via proximity ligation, sequencing); 10 mM Tris-HCl pH 7.5, 50 mM NaCl, 1 mM DTT, 4% glycerol, room temperature, 30 min; GST-TFs on glutathione beads, 16-mer random dsDNA library, 0.1% formaldehyde crosslink after washing; high values mean tight binding
Conditions in all cases: protein: recombinant; tags: N-terminal GST; dsDNA, one strand shown
[1] = biological target: T1, ELK4 (Homo sapiens, UniProt P28324-2 1-405)
T1 sequence: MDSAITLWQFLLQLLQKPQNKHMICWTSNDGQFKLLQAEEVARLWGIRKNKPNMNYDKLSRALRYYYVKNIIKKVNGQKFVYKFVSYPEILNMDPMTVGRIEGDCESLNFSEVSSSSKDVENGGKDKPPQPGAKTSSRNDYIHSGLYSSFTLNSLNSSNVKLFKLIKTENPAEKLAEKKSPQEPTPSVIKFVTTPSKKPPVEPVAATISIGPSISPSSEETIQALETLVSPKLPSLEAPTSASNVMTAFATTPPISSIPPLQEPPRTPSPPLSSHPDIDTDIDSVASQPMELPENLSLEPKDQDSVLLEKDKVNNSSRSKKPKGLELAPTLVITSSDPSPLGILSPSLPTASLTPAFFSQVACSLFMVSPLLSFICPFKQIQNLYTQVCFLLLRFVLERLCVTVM
Procedure, shortened: (§1)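 Pools were built from human transcription factors expressed in yeast as GST fusions, captured on glutathione beads and DNA-barcoded, along with a tag-only sample. Incubation with 200 nmole of a 16-mer random double-stranded DNA library lasted 30 min at room temperature in Tris/NaCl/DTT/glycerol buffer, and was followed by washing, 0.1% formaldehyde crosslinking, proximity ligation, PCR amplification and Illumina NextSeq500 sequencing. Binding signal is the quotient of each hexamer's read frequency for a factor and its frequency for the tag-only sample.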

[2] = biological target: T2, ELF3 (Homo sapiens, UniProt P78545 1-371)
T2 sequence: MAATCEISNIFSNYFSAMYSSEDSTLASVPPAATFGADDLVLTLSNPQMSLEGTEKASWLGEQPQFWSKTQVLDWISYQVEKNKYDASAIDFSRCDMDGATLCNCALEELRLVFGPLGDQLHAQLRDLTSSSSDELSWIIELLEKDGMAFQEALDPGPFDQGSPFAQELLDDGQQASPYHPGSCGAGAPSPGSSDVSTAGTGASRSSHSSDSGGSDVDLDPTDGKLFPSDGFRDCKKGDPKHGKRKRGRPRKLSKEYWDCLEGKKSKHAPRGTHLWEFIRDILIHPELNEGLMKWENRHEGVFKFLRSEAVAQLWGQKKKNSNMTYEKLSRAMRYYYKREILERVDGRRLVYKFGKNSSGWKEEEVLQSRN
Procedure, shortened: as §1

[3] = biological target: ETV1 (Homo sapiens, UniProt P50549 1-477)
Procedure, shortened: as §1

[4] = biological target: T3, ERF (Homo sapiens, UniProt P50548 1-548)
T3 sequence: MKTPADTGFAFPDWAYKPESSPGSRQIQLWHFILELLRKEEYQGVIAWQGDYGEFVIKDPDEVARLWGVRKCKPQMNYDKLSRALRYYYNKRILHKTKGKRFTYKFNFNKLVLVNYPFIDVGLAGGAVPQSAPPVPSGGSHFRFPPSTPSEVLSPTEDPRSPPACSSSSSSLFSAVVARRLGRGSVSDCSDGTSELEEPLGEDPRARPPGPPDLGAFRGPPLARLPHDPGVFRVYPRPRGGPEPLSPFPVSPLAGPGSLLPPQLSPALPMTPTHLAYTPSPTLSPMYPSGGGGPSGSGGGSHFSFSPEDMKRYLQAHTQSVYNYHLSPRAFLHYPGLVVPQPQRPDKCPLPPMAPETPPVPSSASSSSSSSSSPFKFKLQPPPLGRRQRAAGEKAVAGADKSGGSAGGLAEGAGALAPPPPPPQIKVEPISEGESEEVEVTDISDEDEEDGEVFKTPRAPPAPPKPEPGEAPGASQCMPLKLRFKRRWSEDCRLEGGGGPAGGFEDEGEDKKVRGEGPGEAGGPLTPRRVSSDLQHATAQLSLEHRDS
Procedure, shortened: as §1

[5] = biological target: T4, ETV3L (Homo sapiens, UniProt Q6ZN32 1-361)
T4 sequence: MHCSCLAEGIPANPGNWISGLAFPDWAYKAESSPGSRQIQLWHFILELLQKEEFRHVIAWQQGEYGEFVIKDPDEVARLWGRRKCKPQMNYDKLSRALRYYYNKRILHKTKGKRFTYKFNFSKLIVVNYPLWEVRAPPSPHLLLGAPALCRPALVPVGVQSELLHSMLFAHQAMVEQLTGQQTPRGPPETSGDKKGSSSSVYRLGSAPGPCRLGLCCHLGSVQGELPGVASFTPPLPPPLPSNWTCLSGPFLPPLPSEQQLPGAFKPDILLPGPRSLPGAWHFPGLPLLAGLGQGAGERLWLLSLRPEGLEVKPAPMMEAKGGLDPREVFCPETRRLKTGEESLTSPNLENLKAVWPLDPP
Procedure, shortened: as §1

[6] = biological target: T5, ETS2 (Homo sapiens, UniProt P15036 1-469)
T5 sequence: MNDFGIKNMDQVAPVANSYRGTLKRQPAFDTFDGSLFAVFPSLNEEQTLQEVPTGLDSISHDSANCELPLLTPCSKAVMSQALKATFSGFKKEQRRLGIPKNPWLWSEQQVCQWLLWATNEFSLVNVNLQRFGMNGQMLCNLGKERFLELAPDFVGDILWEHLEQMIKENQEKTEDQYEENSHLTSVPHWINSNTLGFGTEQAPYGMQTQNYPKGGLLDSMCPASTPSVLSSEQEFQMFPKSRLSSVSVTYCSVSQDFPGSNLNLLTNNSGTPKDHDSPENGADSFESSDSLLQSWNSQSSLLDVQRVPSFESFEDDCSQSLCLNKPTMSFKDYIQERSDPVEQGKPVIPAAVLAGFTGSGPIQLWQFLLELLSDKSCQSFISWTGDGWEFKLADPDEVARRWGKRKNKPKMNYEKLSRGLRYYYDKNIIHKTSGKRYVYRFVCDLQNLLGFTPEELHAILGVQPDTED
Procedure, shortened: as §1

[7] = biological target: T6, SPDEF (Homo sapiens, UniProt O95238 1-335)
T6 sequence: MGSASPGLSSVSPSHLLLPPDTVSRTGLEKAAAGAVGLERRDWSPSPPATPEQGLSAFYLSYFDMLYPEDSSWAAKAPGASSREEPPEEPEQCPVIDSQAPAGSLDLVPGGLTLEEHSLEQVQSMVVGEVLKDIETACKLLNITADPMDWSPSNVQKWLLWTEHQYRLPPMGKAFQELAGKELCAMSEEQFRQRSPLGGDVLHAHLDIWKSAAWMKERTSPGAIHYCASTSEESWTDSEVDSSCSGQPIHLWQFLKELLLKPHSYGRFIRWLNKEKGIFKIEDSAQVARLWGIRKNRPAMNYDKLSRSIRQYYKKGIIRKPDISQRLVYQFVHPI
Procedure, shortened: as §1

[8] = biological target: T7, ETV7 (Homo sapiens, UniProt Q9Y603 1-341)
T7 sequence: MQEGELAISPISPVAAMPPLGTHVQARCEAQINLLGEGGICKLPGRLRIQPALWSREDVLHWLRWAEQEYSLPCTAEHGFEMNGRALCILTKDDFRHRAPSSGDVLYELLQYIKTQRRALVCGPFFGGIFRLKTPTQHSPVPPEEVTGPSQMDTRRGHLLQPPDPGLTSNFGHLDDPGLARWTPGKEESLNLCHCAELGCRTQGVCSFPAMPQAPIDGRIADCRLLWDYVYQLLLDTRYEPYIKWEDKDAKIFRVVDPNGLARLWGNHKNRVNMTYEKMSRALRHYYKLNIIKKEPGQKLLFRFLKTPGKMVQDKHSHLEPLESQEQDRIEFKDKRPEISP
Procedure, shortened: as §1

[9] = biological target: T8, ETV3 (Homo sapiens, UniProt P41162-2 1-143)
T8 sequence: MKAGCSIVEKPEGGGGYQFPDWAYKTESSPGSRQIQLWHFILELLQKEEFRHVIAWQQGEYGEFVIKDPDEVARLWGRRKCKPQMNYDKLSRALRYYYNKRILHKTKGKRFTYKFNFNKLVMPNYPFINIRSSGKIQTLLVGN
Procedure, shortened: as §1

[10] = biological target: ETV6 (Homo sapiens, UniProt P41212 1-452)
Procedure, shortened: as §1

Sequence of ETV6 (P41212 whole entry): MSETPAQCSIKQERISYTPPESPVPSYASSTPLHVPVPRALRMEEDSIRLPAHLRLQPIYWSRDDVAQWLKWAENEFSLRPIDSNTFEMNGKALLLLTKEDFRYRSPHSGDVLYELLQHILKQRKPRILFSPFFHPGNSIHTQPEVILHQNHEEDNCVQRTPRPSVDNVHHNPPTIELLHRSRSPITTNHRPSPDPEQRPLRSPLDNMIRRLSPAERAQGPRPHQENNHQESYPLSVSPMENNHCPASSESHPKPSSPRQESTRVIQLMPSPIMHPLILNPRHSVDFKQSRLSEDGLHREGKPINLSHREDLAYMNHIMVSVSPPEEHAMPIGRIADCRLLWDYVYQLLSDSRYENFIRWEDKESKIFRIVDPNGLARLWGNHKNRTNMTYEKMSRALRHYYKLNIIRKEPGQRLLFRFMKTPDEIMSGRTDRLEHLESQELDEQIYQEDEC
Sequence of ETV1 (P50549 whole entry): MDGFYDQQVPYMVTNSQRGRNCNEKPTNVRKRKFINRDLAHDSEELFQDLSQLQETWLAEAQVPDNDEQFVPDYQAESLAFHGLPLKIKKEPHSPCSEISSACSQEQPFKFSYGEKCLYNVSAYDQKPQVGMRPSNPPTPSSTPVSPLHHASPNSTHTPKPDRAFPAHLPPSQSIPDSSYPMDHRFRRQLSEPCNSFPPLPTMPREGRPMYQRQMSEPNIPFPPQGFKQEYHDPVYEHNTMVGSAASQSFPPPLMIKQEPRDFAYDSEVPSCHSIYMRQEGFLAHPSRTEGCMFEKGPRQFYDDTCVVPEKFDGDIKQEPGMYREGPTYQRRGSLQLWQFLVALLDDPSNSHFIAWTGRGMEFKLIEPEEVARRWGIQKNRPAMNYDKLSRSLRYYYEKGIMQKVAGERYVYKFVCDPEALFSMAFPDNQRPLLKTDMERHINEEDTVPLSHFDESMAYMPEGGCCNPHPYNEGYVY

Sequence: CAAACA
- binding signal [1]: 1.13 fold enrichment (6-mer frequency, TF over GST control)
- binding signal [2]: 1.21 fold enrichment (6-mer frequency, TF over GST control)
- binding signal [3]: 1.09 fold enrichment (6-mer frequency, TF over GST control)
- binding signal [4]: 1.08 fold enrichment (6-mer frequency, TF over GST control)
- binding signal [5]: 1.12 fold enrichment (6-mer frequency, TF over GST control)
- binding signal [6]: 1.16 fold enrichment (6-mer frequency, TF over GST control)
- binding signal [7]: 1.12 fold enrichment (6-mer frequency, TF over GST control)
- binding signal [8]: 1.07 fold enrichment (6-mer frequency, TF over GST control)
- binding signal [9]: 1.13 fold enrichment (6-mer frequency, TF over GST control)
- binding signal [10]: 1.1 fold enrichment (6-mer frequency, TF over GST control)

— article PMC7862700, “An all-to-all approach to the identification of sequence-specific readers for epigenetic DNA modifications on cytosine”
